About 83,000 compounds went through this panel and 20% of them were active in at least one assay; those are over-represented in the sample as a whole.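 Results are percent growth after 48 hours of single-concentration exposure. 100 means growth as in untreated cells, lower positive values show inhibition; negative values down to -100 show cell death.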 Unmarked numbers belong to inactive results. Calls of active or inactive are those of the source. Rule for the calls: active = growth percent below 10; inactive = the rest.
Key:
Assay in all cases: NCI-60 one-dose screen, 48 h (100 = growth as untreated, 0 = no growth, -100 = all killed)
Conditions in all cases: 10 µM unless noted
DU-145 prostate = tested on: DU-145 prostate
K-562 leukemia = tested on: K-562 leukemia
MALME-3M melanoma = tested on: MALME-3M melanoma
MDA-MB-231 breast = tested on: MDA-MB-231 breast
RXF 393 renal = tested on: RXF 393 renal
SF-268 CNS = tested on: SF-268 CNS
SF-295 CNS = tested on: SF-295 CNS
SF-539 CNS = tested on: SF-539 CNS
UACC-257 melanoma = tested on: UACC-257 melanoma
M14 melanoma = tested on: M14 melanoma

| SMILES | growth (DU-145 prostate) | growth (K-562 leukemia) | growth (MALME-3M melanoma) | growth (MDA-MB-231 breast) | growth (RXF 393 renal) | growth (SF-268 CNS) | growth (SF-295 CNS) | growth (SF-539 CNS) | growth (UACC-257 melanoma) | growth (M14 melanoma) |
| --- | --- | --- | --- | --- | --- | --- | --- | --- | --- | --- |
| Nc1ccccc1NC(=O)c1ccc(-n2nc(-c3ccccc3)c3ccccc32)cc1 | 87.2% | 43.7% | 68.9% | 42.9% | 88.7% | 68.2% | 90.7% | 48.8% | 86.2% | 88.9% |
| Cn1ccnc1C(=O)/C=C/c1ccc(CC(=O)NC2CCCCC2)cc1 | 6.25% (active) | 18% | 92% | 65.1% | 73.2% | 40.9% | 77.8% | 63.7% | 84.8% | 89.8% |
| Cc1cc2nc3c4cccc(O)c4n(CCN(C)C)c3nc2cc1C | 29.8% | 6.28% (active) | 32.9% | 28.1% | 35.1% | 51.1% | 32.1% | 25.7% | 63.5% | 44.2% |
| CCCOc1ccc(/C=N/Nc2cc(C)nc3ccc(Cl)cc23)cc1 | 24.2% | -37% (active) | -59% (active) | 60.1% | -18.9% (active) | 83.8% | -74.3% (active) | -62.6% (active) | 89.8% | -29.8% (active) |
| O=Cc1cc2ccccc2nc1Oc1ccc(C(F)(F)F)cc1 | 98.4% | 59% | 96% | 75.7% | 91.9% | 83.4% | 82.9% | 97.8% | 107% | 99.8% |
| Nc1c(C(=O)Nc2ccnc3ccccc23)sc2nc3c(cc12)CN(Cc1ccccc1)CC3 | 85.6% | 38.5% | 96% | 67.7% | 96.1% | 87.8% | 75.2% | 99.1% | 78.8% | 41.9% |
| COc1cc2nc(-c3ccc(Cl)cc3)cc(OCCCN3CCCCC3)c2cc1OC | 40.9% | 14.3% | 46.1% | 27.4% | 39.1% | 57.5% | -51.3% (active) | 49.5% | -0.848% (active) | -28.2% (active) |
| O=C(CNCCN1CCOCC1)N1c2cccc3cccc(c23)N(C(=O)CNCCN2CCOCC2)C1c1cn(-c2ccccc2)nc1-c1cccc([N+](=O)[O-])c1 | 87.8% | -21.4% (active) | -87.3% (active) | 54.4% | 47.9% | 69.6% | 100% | 63.3% | 90.3% | -16.1% (active) |
| COc1ccc(C(=O)C2C(C#N)C(C#N)C3C=Cc4ccccc4N32)cc1 (stereo not given) | 24.2% | 11.5% | 38.6% | 29% | -21.8% (active) | 55.7% | 22.5% | -20.9% (active) | 82.9% | -6.64% (active) |
| CCOC(=O)CSc1nc2ccccc2c(=O)n1Cc1ccc(S(N)(=O)=O)cc1 | 113% | 97.1% | 105% | 101% | 98.4% | 99.2% | 99.4% | 97.7% | 101% | 97% |
| Cc1cc(C)c(S(=O)(=O)Oc2ccccc2[N+](=O)[O-])c(C)c1 | 15.7% | 22.1% | 21% | 33.2% | 4.44% (active) | 37.2% | -7.8% (active) | -8.46% (active) | 32.4% | 14.2% |
| COc1ccc(C(=O)Nc2cccc(C3CCc4c(cc(OC)c(OC)c4OC)O3)c2)cc1 (stereo not given) | 69.9% | 16.8% | 46.2% | 63.1% | 81.1% | 52.7% | 42.2% | 61.3% | 52% | 34.2% |
| COc1cc(-c2n/c(=C\c3c(O)[nH]c4ccc(Cl)cc34)cc3c2=Nc2ccccc2-3)ccc1F | -36.4% (active) | 13.4% | -66.4% (active) | -7.94% (active) | -78.7% (active) | -40.1% (active) | 43.1% | 54.6% | 58.1% | 14% |
| COc1ccc(C(=O)C2C(C#N)C(C#N)C3c4ccccc4C=CN23)cc1 (stereo not given) | 103% | 73.1% | 92.1% | 79.2% | 77.9% | 91% | 95.8% | 95.4% | 85.7% | 96.2% |
| CN(C)CC(O)c1ccc(/C=C/c2ccc(Cl)cc2)cc1 (stereo not given) | -88.8% (active) | -47.6% (active) | 21.9% | -82.3% (active) | 8.01% (active) | -52.4% (active) | -48.2% (active) | -67.6% (active) | -81.2% (active) | -34.8% (active) |
| O=C(Cn1c[n+](CC(=O)c2ccc([N+](=O)[O-])cc2)c2ccccc21)Nc1cccc2cccnc12 | 85.1% | 38.2% | 81.4% | 50.5% | 97.6% | 65.1% | 101% | 87.8% | 48.6% | 78.4% |
| Nc1nc(Nc2ccccc2SSc2ccccc2Nc2nc(N)nc(-c3ccc(C(F)(F)F)cc3)n2)nc(-c2ccc(C(F)(F)F)cc2)n1 | 73.4% | 55% | 93% | 67.4% | 78.6% | 50.4% | 65.5% | 88.2% | 106% | 72.5% |
| c1ccc2c(-c3nccs3)c[nH]c2c1 | 107% | 99.2% | 99.1% | 92.6% | 95% | 96.7% | 101% | 96.4% | 111% | 99.1% |
| CCCCNC(=O)Oc1ccc(/C(=C(\C)c2ccccc2)c2ccc(OCCN3CCCCC3)cc2)cc1 | 82.3% | 5.45% (active) | 44.6% | 73% | 53.2% | 67.7% | 42.6% | 31% | -24.1% (active) | -15.6% (active) |
| COc1cc2c(c(O)c1Cl)C(=O)c1c(O)cc(C[C@H](C)O)cc1[C@H]2[C@H]1c2cc(C[C@H](C)O)cc(O)c2C(=O)c2c1cc(OC)c(Cl)c2O | 23.8% | 11.7% | -32.6% (active) | -57.9% (active) | 10.4% | 21.4% | -14.6% (active) | -8.14% (active) | -4.04% (active) | 19% |
| COc1cccc(-c2nc3occn3c2-c2ccnc(NCCCNS(=O)(=O)c3ccc(C(F)(F)F)cc3)n2)c1 | 89.2% | 69.8% | 95.8% | 90.1% | 79.6% | 75% | 95.2% | 89.5% | 84.5% | 85.6% |
| NC1=NN=C(N)C1=Cc1cc2ccccc2n2nnnc12 | 100% | 92.9% | 108% | 95.5% | 110% | 98.6% | 99.3% | 102% | 98.3% | 111% |
| CCCCCCOc1ccc(/C=N/Nc2cc(C)nc3ccc(Cl)cc23)cc1 | -49% (active) | -20.4% (active) | -48.7% (active) | -79.9% (active) | -94.3% (active) | 69.9% | -84.3% (active) | -86.5% (active) | 116% | 2.01% (active) |
| O=c1ccc(-c2nc(N3CCOCC3)c3ccccc3n2)c[nH]1 | 93.6% | 116% | 99.4% | 88.4% | 103% | 88.1% | 90.5% | 93.5% | 124% | 93.3% |
| CNC(=O)c1cc(Cn2nc(C)c(NC(=O)Nc3ccc(Cl)c(C(F)(F)F)c3)c2C)ccn1 | 101% | 112% | 98.5% | 91.8% | 102% | 98% | 95.5% | 94% | 79% | 97.5% |
| CC1=C(C(=O)/C=C/c2ccc(N(C)C)cc2)C(c2ccccc2)NC(=S)N1 (stereo not given) | 107% | 92.1% | 108% | 100% | 107% | 97.8% | 110% | 97.1% | 99.7% | 101% |

Reference: PubChem BioAssay (NCI)
